# Assay results reported in paper PMC7862700, “An all-to-all approach to the identification of sequence-specific readers for epigenetic DNA modifications on cytosine”.
# Tests used:
# Test in all cases: DAPPL (digital affinity profiling via proximity ligation, sequencing); 10 mM Tris-HCl pH 7.5, 50 mM NaCl, 1 mM DTT, 4% glycerol, room temperature, 30 min; GST-TFs on glutathione beads, 16-mer random dsDNA library, 0.1% formaldehyde crosslink after washing; high values mean tight binding
# Settings in all cases: protein: recombinant; tags: N-terminal GST; dsDNA, one strand shown
# FLI1 = target: T1, FLI1 (Homo sapiens, UniProt Q01543 1-452)
# T1 sequence: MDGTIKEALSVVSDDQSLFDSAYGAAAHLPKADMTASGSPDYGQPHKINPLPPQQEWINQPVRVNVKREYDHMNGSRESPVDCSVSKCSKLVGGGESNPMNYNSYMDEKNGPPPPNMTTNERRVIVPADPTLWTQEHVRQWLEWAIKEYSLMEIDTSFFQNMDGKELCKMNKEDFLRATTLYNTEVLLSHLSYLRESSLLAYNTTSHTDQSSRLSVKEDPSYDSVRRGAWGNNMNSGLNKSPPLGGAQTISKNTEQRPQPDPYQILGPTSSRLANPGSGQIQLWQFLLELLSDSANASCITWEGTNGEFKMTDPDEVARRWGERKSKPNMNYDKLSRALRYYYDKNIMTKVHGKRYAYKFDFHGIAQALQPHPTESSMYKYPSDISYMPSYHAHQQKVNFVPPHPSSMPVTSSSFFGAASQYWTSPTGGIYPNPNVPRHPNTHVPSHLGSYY
# Outline: (§1)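 Human transcription factors were made in yeast as GST fusions, captured on glutathione beads and barcoded with DNA. With a tag-only sample included, the pool was incubated with 200 nmole of a random double-stranded 16-mer DNA library in Tris/NaCl/DTT/glycerol buffer at room temperature for 30 min, then crosslinked with 0.1% formaldehyde after washing, ligated by proximity, amplified and sequenced. For binding signal, each hexamer's read frequency for a factor is divided by its frequency for the tag-only sample.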
# ELK1 = target: T2, ELK1 (Homo sapiens, UniProt P19419 1-428)
# T2 sequence: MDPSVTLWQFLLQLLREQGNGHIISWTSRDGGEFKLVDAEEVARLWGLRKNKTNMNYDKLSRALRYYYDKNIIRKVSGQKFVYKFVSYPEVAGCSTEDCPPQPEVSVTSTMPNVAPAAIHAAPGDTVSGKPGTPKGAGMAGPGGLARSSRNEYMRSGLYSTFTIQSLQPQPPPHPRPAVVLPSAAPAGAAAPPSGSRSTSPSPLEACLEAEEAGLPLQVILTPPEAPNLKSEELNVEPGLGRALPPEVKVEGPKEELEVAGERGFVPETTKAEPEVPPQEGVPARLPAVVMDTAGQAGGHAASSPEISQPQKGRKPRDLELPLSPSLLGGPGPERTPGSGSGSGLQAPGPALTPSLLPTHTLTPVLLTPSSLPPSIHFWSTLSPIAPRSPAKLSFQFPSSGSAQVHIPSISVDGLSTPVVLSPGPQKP
# Outline: as §1
# GABPA = target: T3, GABPA (Homo sapiens, UniProt Q06546 1-454)
# T3 sequence: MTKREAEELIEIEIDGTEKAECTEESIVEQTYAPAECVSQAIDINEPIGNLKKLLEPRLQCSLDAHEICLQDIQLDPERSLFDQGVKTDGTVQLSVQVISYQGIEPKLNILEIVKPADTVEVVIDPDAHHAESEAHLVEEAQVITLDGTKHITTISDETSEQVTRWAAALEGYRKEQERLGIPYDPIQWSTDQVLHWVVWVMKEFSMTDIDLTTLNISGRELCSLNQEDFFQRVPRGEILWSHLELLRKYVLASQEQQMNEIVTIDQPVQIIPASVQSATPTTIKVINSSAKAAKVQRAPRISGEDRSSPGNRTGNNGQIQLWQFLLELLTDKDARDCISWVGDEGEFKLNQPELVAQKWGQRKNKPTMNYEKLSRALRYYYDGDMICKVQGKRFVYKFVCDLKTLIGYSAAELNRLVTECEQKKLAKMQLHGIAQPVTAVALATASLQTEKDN
# Outline: as §1
# ERG = target: T4, ERG (Homo sapiens, UniProt P11308 1-479)
# T4 sequence: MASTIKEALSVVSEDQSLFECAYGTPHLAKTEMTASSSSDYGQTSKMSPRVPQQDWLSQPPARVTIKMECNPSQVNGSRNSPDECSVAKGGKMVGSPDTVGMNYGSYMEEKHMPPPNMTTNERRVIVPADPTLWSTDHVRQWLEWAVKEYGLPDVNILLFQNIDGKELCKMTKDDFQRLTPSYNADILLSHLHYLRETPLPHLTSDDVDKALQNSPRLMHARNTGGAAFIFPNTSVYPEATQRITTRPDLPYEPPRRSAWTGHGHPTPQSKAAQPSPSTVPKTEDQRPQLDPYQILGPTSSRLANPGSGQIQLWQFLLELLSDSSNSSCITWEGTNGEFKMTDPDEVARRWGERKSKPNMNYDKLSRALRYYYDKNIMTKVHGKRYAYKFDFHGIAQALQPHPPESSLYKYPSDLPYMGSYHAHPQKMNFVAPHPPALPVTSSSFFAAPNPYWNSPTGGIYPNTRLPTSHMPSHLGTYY
# Outline: as §1
# ELF1 = ELF1 (Homo sapiens, UniProt P32519 1-619)
# Outline: as §1
# EHF = target: T5, EHF (Homo sapiens, UniProt Q9NZC4 1-300)
# T5 sequence: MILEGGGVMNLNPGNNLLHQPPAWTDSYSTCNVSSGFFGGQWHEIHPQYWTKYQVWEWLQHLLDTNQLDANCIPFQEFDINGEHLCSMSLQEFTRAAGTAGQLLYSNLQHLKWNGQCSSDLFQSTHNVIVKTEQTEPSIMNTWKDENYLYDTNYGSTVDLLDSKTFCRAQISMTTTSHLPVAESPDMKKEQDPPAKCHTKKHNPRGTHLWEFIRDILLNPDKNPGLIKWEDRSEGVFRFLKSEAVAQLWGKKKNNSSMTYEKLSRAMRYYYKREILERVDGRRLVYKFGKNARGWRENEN
# Outline: as §1
# SPI1 = SPI1 (Homo sapiens, UniProt P17947 1-270)
# Outline: as §1
# SPIB = SPIB (Homo sapiens, UniProt Q01892 1-262)
# Outline: as §1
# ELK3 = target: T6, ELK3 (Homo sapiens, UniProt P41970 1-407)
# T6 sequence: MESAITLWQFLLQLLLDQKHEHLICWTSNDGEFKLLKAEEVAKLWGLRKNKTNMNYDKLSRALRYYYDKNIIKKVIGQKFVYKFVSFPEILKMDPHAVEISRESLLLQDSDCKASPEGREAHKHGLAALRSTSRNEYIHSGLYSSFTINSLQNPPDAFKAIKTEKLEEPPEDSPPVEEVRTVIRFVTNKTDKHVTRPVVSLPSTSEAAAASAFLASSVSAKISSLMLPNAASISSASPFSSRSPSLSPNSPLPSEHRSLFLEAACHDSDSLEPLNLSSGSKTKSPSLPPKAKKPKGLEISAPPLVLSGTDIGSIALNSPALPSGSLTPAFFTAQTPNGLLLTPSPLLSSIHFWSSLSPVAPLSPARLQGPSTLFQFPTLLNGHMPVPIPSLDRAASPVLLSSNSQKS
# Outline: as §1
# FEV = target: T7, FEV (Homo sapiens, UniProt Q99581 1-238)
# T7 sequence: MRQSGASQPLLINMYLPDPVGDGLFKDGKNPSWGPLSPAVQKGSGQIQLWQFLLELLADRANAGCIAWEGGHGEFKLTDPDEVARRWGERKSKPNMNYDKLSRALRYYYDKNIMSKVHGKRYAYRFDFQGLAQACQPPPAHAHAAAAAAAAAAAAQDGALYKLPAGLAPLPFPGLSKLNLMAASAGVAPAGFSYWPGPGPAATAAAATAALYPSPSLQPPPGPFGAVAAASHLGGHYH
# Outline: as §1
# ETV5 = ETV5 (Homo sapiens, UniProt P41161 1-510)
# Outline: as §1
# SPIC = target: T8, SPIC (Homo sapiens, UniProt Q8N5J4 1-248)
# T8 sequence: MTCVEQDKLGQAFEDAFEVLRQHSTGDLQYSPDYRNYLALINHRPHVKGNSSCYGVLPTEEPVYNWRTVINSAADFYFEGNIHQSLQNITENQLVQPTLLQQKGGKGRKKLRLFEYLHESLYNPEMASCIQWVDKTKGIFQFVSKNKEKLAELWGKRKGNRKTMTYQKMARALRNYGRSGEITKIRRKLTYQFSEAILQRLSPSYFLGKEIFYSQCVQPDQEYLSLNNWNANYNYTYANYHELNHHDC
# Outline: as §1
# ELF4 = ELF4 (Homo sapiens, UniProt Q99607 1-663)
# Outline: as §1
# ELK4 = target: T9, ELK4 (Homo sapiens, UniProt P28324-2 1-405)
# T9 sequence: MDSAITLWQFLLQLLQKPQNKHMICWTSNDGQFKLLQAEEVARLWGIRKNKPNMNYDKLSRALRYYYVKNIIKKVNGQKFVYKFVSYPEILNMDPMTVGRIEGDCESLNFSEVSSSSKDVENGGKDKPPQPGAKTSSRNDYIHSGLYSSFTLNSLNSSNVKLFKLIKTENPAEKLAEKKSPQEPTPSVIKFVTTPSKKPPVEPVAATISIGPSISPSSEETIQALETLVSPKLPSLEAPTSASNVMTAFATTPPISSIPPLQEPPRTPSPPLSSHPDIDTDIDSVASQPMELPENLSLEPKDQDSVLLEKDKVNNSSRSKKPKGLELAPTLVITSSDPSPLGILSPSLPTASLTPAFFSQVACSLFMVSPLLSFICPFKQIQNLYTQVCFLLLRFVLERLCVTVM
# Outline: as §1
# ETV2 = target: T10, ETV2 (Homo sapiens, UniProt O00321 1-342)
# T10 sequence: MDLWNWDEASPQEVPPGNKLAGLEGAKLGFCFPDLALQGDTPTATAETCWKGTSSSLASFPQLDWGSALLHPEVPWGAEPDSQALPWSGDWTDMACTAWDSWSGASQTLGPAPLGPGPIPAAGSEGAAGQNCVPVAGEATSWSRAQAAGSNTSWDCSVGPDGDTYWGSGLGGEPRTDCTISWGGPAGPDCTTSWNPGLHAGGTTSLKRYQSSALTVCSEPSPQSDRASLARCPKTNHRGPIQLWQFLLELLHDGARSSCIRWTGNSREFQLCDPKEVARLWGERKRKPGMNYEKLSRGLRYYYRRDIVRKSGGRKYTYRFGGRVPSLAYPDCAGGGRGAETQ
# Outline: as §1
# ELF3 = target: T11, ELF3 (Homo sapiens, UniProt P78545 1-371)
# T11 sequence: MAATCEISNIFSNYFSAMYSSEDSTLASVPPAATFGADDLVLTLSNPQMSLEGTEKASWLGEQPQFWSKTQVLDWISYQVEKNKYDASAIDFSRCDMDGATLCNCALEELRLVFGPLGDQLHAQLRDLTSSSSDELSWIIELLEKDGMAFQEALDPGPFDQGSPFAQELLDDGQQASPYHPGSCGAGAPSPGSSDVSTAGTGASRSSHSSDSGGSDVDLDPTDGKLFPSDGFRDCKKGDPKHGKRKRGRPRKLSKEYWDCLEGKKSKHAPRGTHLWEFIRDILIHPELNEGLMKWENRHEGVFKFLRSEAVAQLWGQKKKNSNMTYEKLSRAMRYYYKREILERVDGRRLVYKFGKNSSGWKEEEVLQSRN
# Outline: as §1
# CRX = CRX (Homo sapiens, UniProt O43186 1-299)
# Outline: as §1
# ETV1 = ETV1 (Homo sapiens, UniProt P50549 1-477)
# Outline: as §1
# Sequence of CRX (O43186 whole entry): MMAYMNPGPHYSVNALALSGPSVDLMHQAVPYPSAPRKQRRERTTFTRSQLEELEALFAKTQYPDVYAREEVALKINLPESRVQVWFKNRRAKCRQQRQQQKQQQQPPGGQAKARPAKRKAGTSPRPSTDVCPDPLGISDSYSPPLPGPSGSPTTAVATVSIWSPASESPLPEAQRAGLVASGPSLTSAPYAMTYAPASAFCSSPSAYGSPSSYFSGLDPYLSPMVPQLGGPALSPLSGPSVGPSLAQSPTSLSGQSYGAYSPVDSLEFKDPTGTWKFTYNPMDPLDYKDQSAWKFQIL
# Sequence of SPIB (Q01892 whole entry): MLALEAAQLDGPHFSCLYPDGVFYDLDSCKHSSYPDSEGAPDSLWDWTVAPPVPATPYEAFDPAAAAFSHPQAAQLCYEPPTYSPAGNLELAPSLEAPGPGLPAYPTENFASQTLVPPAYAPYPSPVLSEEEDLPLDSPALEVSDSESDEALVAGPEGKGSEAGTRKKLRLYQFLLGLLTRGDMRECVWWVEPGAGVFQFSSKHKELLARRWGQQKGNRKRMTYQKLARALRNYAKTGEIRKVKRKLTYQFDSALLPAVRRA
# Sequence of ETV5 (P41161 whole entry): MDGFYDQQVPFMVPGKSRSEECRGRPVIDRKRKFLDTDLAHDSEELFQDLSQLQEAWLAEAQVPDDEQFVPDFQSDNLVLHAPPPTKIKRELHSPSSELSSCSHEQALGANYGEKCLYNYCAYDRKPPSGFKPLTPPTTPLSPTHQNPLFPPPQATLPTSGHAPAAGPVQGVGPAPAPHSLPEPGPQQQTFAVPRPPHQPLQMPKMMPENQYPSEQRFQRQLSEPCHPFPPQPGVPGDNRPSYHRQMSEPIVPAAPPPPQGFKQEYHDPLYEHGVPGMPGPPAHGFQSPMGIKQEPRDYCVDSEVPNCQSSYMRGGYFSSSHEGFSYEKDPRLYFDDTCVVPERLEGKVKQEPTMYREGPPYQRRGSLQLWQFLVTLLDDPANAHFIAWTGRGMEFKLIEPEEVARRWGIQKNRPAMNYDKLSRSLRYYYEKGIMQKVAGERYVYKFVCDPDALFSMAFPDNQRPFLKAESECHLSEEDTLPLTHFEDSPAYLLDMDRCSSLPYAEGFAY
# Sequence of ELF1 (P32519 whole entry): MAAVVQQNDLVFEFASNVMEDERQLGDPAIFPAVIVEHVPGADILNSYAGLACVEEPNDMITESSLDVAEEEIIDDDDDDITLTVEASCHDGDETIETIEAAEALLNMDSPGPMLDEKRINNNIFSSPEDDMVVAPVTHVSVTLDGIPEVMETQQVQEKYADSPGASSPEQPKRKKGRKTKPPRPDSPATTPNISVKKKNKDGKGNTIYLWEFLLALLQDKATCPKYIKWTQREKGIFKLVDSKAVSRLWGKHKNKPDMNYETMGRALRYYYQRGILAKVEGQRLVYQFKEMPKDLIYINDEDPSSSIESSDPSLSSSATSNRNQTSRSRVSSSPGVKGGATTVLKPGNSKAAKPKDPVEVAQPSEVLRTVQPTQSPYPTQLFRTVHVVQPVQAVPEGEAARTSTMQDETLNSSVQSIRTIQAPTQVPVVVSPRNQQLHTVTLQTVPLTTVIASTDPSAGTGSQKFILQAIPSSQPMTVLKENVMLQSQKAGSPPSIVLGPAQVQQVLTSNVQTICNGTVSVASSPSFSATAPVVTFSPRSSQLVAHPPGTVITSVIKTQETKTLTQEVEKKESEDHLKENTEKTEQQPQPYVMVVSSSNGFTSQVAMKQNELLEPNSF
# Sequence of ELF4 (Q99607 whole entry): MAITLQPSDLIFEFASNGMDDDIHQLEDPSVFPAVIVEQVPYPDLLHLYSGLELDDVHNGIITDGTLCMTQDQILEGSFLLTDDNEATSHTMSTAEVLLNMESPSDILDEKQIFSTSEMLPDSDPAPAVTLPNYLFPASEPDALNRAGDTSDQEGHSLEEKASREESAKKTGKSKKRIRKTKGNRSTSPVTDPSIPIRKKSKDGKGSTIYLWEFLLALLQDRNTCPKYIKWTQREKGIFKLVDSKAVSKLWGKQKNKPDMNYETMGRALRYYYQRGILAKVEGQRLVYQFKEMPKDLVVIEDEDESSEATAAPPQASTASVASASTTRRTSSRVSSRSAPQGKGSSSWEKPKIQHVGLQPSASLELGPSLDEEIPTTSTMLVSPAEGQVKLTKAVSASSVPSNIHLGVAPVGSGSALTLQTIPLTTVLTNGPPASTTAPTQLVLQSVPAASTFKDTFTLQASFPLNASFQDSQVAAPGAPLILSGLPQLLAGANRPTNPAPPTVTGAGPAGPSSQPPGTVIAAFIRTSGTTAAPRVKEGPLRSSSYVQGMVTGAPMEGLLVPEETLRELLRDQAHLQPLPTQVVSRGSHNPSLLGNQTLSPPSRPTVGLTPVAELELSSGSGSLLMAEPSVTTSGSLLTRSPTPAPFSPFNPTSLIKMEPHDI
# Sequence of ETV1 (P50549 whole entry): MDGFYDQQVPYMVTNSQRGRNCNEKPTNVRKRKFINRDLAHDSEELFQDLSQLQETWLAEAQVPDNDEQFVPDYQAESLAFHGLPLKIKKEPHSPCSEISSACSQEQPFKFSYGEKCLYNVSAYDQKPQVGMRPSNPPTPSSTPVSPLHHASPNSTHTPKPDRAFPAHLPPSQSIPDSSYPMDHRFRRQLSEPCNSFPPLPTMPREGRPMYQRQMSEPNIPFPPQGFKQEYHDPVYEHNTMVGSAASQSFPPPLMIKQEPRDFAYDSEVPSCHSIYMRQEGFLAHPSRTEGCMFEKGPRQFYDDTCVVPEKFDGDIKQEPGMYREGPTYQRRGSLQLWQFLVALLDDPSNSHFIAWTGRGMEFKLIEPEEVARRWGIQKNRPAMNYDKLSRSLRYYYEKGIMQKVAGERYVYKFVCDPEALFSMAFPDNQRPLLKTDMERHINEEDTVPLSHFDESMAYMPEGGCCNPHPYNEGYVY
sequence,measurement,setting,value
TCAATG,binding signal,FLI1,"1.08 fold enrichment (6-mer frequency, TF over GST control)"
same,binding signal,ELK1,"1.13 fold enrichment (6-mer frequency, TF over GST control)"
same,binding signal,GABPA,"1.11 fold enrichment (6-mer frequency, TF over GST control)"
same,binding signal,ERG,"1.1 fold enrichment (6-mer frequency, TF over GST control)"
same,binding signal,ELF1,"1.04 fold enrichment (6-mer frequency, TF over GST control)"
same,binding signal,EHF,"1.04 fold enrichment (6-mer frequency, TF over GST control)"
same,binding signal,SPI1,"1.07 fold enrichment (6-mer frequency, TF over GST control)"
same,binding signal,SPIB,"1.11 fold enrichment (6-mer frequency, TF over GST control)"
same,binding signal,ELK3,"1.07 fold enrichment (6-mer frequency, TF over GST control)"
same,binding signal,FEV,"1.03 fold enrichment (6-mer frequency, TF over GST control)"
same,binding signal,ETV5,"1.02 fold enrichment (6-mer frequency, TF over GST control)"
same,binding signal,SPIC,"1.09 fold enrichment (6-mer frequency, TF over GST control)"
same,binding signal,ELF4,"1.06 fold enrichment (6-mer frequency, TF over GST control)"
same,binding signal,ELK4,"1.04 fold enrichment (6-mer frequency, TF over GST control)"
same,binding signal,ETV2,"1.05 fold enrichment (6-mer frequency, TF over GST control)"
same,binding signal,ELF3,"1.03 fold enrichment (6-mer frequency, TF over GST control)"
same,binding signal,CRX,"1.02 fold enrichment (6-mer frequency, TF over GST control)"
same,binding signal,ETV1,"1.15 fold enrichment (6-mer frequency, TF over GST control)"
